Bioassay records as filed in PubChem BioAssay.
MCF10A rerep: induces DNA re-replication in MCF 10a normal breast cells | AID 624296 | MCF 10A DNA re-replication, Hoechst nuclear intensity, 48 h | Potency, µM (series often up to 46.1 µM), most hits filed as activators | 350,000 tested, 2.9% active; further: nearly all actives have a fitted effect of over 50% in size
Giardia killer: Giardia lamblia killing; AID 540267; 340,000 tested, 0.15% active; activity change, % at 7.66 µM, hits read low; Giardia lamblia trophozoite viability; in the data active means activity change below about -80%; inconclusive means between about -30% and that limit;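 further: parasites exposed to compound for two days anaerobically before the ATP read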
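Compounds were tested on trophozoites seeded at 100 cells/well and held 48 hrs at 37 deg C anaerobically. An ATP-based luminescent kit measured the remaining live cells.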
SW480 rereplic: induces DNA re-replication in SW480 colon adenocarcinoma cells | AID 624297 | SW480 DNA re-replication, Hoechst DNA content imaging, 48 h | 340,000 tested, 1.8% active | Potency, µM (doses to about 46.1 µM), most hits filed as activators; further: nearly all actives have a fitted effect of over 55% in size
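Compounds, transferred as 23 nL by pin tool, were incubated with cells for 48 hr; DNA content per nucleus was then quantified by Hoechst staining and fluorescence plate imaging.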
KB-V1 cytotox: KB-V1 MDR subline cytotoxicity; KB-V1 MDR cells viability, CellTiter-Glo, 72 h; Potency, µM (highest dose often 46.1 µM), usual class: cytotoxic; 400,000 tested, 3.4% active; further: nearly all actives have a fitted effect of over 60% in size
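Drug-selected KB-V1 cells, grown in DMEM lacking phenol red with 10% FBS, receive compound titrations; after three days at 37 degrees C, surviving cell ATP is quantified by CellTiter-Glo luminescence and responses normalized and curve-fitted.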
KB-3-1 cytotox: KB-3-1 parental cell cytotoxicity; KB-3-1 viability, CellTiter-Glo ATP luminescence, 72 h; Potency, µM (series often up to 46.1 µM), hits mostly cytotoxic; 400,000 tested, 1.4% active; further: nearly all actives have a fitted effect of over 60% in size
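Here the drug-naive KB-3-1 line serves as comparator for MDR sub-line selectivity; cells received compound titrations, 72 h at 37 °C, then CellTiter-Glo readout.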
ASM inhibitor: blocks human secretory acid sphingomyelinase; placental ASM, HMU-PC fluorogenic substrate, 60 min; 340,000 tested, 0.006% active; Potency, µM (series often up to 57.5 µM), most hits filed as inhibitors
Target sequence (P17405 47-631 limits assumed): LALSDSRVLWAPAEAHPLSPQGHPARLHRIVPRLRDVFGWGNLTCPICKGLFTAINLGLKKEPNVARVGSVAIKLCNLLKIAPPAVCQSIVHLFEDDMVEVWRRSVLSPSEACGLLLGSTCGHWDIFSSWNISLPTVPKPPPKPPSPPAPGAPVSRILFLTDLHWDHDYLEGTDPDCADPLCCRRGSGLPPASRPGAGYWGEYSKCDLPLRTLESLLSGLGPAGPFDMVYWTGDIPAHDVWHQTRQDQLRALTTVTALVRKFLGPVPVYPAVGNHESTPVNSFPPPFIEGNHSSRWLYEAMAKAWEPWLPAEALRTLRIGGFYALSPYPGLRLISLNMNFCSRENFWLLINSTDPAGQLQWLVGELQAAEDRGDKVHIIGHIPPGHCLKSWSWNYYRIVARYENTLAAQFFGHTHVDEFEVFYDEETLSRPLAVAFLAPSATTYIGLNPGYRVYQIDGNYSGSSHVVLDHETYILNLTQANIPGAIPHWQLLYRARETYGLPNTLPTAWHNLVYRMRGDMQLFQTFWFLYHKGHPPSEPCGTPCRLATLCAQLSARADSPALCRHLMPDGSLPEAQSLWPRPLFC
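HMU-PC0 cleavage (9 uM final) by human placental ASM, 60 min at 37 °C following 10 min compound exposure at RT; stopped at pH 10, fluorescence Ex 386/Em 447 nm.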
Of the large screens only hits and unclear results are named; the others gave an inactive call; ! = a repeat was not active. Hits are enriched below; roughly 6.9% of the tested compounds scored in any of these assays. Unless noted, the call rests on the fitted dose curve; in most records, active means well fitted curve in the direction sought with a large enough effect; inconclusive means small, poorly fitted or top-dose-only effect, or another doubt; inactive means no such curve, though single readings can be large; an effect the other way counts as inactive or inconclusive.

CCc1ccc(-c2cc(C)no2)cc1S(=O)(=O)N1CCN(c2ccccn2)CC1	KB-V1 cytotox inconclusive, KB-3-1 cytotox inconclusive
CC1CCN(C(=S)NCCc2ccccc2)CC1	KB-V1 cytotox 23.1µM
CC(=O)Nc1ccc(C(=O)NNS(=O)(=O)c2ccc(C)cc2)cc1	SW480 rereplic 4.1µM
Cc1cc(C)cc(NC(=O)CCn2ccnc2)c1	none
CC[N+]1(CC(=O)c2ccc(OC)cc2)CCCCC1	none (no result: MCF10A rerep, Giardia killer, SW480 rereplic, ASM inhibitor)
CCOC(=O)c1sc(NC(=O)CSc2nnc(Cc3ccccc3)o2)c(C(=O)OCC)c1C	KB-V1 cytotox 7.31µM
O=C(CSc1ncnc2c1oc1ccccc12)Nc1cccc(F)c1	MCF10A rerep inconclusive
COc1ccc(NS(=O)(=O)c2cc([N+](=O)[O-])ccc2N/N=C\c2c(C)[nH]c3ccccc23)cc1	MCF10A rerep 9.2µM, KB-V1 cytotox inconclusive, KB-3-1 cytotox inconclusive
N#C/C(=C/c1cn(-c2ccccc2)nc1-c1cccc(OCc2ccccc2)c1)C(=O)NCCCn1ccnc1	MCF10A rerep 13µM, SW480 rereplic inconclusive, KB-V1 cytotox 9.2µM, ASM inhibitor inconclusive
Cc1ccc(C2Nc3ccccc3-n3c(-c4ccccc4)c4c(=O)n(C)c(=O)n(C)c4c32)o1 (centres undefined)	none (no result: MCF10A rerep, Giardia killer, SW480 rereplic, ASM inhibitor)
O=S(Cc1cc(Sc2ccccc2)nc(-c2ccccc2)n1)c1ccccc1 (centres undefined)	MCF10A rerep 23µM, SW480 rereplic inconclusive, KB-V1 cytotox inconclusive, KB-3-1 cytotox inconclusive
CCC1C/C(=C\c2cccnc2)C(=O)/C(=C/c2cccnc2)C1 (centres undefined)	MCF10A rerep inconclusive, KB-V1 cytotox inconclusive, KB-3-1 cytotox 3.7µM (no result: SW480 rereplic)
Cc1ccc(-c2c[n+](CC(=O)N3c4ccccc4Sc4ccccc43)c3n2CCC3)cc1	Giardia killer inconclusive, KB-3-1 cytotox inconclusive
N#C/C(=C(/O)c1ccc([N+](=O)[O-])o1)c1nc2ccccc2[nH]1	MCF10A rerep 3.3µM, Giardia killer -92, SW480 rereplic inconclusive, KB-V1 cytotox inconclusive, KB-3-1 cytotox inconclusive
Cc1cccc2sc(NNC(=O)c3ccc(S(=O)(=O)N4CCCC(C)C4)cc3)nc12 (centres undefined)	MCF10A rerep inconclusive, SW480 rereplic 7.3µM, KB-3-1 cytotox 5.2µM
COc1ccccc1OCc1ccc(C(=O)Nc2ccncc2)o1	KB-V1 cytotox inconclusive, KB-3-1 cytotox 23µM
COc1cccc(-c2cc(C(=O)Nc3cnn(Cc4ccc(Cl)cc4Cl)c3)no2)c1	none (no result: MCF10A rerep, Giardia killer, SW480 rereplic, ASM inhibitor)
Cc1nn2c(C)c(C(=O)N3CCN(c4ccccc4)CC3)cnc2c1-c1ccccc1	none (no result: MCF10A rerep, Giardia killer, SW480 rereplic, ASM inhibitor)
Cc1ccccc1OCC(=O)Nc1ccc2c(c1)n(C)c(=O)n2C	KB-V1 cytotox 13µM
N#Cc1ccccc1CSc1nnc(-c2ccc(Br)cc2)o1	none (no result: MCF10A rerep, Giardia killer, SW480 rereplic, ASM inhibitor)
CCOc1ccc(OCC)c(NC(=O)C2CCCN(c3ncccn3)C2)c1 (centres undefined)	none
Cc1ccc(-n2nnnc2SCc2nnc(-c3ccccc3Br)o2)c(C)c1	KB-V1 cytotox 10µM
Cc1ccc(-c2ccc(=O)n(CCC(=O)NCCc3ccccc3)n2)cc1	none (no result: MCF10A rerep, Giardia killer, SW480 rereplic, ASM inhibitor)
COc1cc(OC)c(N(C)S(=O)(=O)c2cccc(C(=O)OCC(=O)c3c[nH]c4ccccc34)c2)cc1Cl	SW480 rereplic inconclusive, KB-V1 cytotox inconclusive
COc1cc(CNCCCN2CCOCC2)cc(Br)c1OCc1ccc(Cl)cc1	MCF10A rerep 13µM, KB-V1 cytotox inconclusive, KB-3-1 cytotox inconclusive
Cc1cc(C)cc(N(C(=O)c2nsc(Cl)c2Cl)C(C(=O)NC2CCCC2)c2ccc(O)cc2)c1 (centres undefined)	MCF10A rerep inconclusive, SW480 rereplic inconclusive, KB-V1 cytotox 18µM
O=C(Cn1c(-c2cccs2)cc2cc(F)ccc21)N1CCN(c2ccccc2)CC1	none (no result: MCF10A rerep, Giardia killer, SW480 rereplic, ASM inhibitor)
O=C1CCC[C@@H]2CC(N(Cc3cc4ccccc4s3)c3ccccc3)C[C@@H]3CCN1[C@H]23 (some centres undefined)	none (no result: MCF10A rerep, Giardia killer, SW480 rereplic, ASM inhibitor)
CC(C)c1nc2sc3c(=O)[nH]cnc3c2c2c1CCC2	none
CCCCCCCCN=C1NC(=O)CS1	KB-V1 cytotox 13µM, KB-3-1 cytotox inconclusive
CCn1c(C)c(C)c2cc(C(=O)NCC(C)c3ccccc3)ccc21 (centres undefined)	KB-V1 cytotox inconclusive (no result: MCF10A rerep, Giardia killer, SW480 rereplic, ASM inhibitor)
O=C(CCc1ccc(S(=O)(=O)NCCc2ccccc2)cc1)Nc1ccc2c(c1)OCCO2	MCF10A rerep inconclusive, SW480 rereplic inconclusive, KB-V1 cytotox 21µM
Cc1ccc(NC(=O)c2c(C)oc3ccc(O)c(CN4CCCCC4)c23)c(C)c1	KB-V1 cytotox inconclusive (no result: MCF10A rerep, Giardia killer, SW480 rereplic, ASM inhibitor)
C=C(C)Cn1c(SCC(=O)c2ccc(OC)cc2)nc2sc3c(c2c1=O)CCCC3	none (no result: MCF10A rerep, Giardia killer, SW480 rereplic, ASM inhibitor)
Nc1nc(-c2ccc(Br)s2)c(Br)s1	MCF10A rerep 21µM
COc1ccc(-c2nn(-c3ccccc3)cc2/C=C/C(=O)N2CCN(c3ccccn3)CC2)cc1	KB-V1 cytotox 14.6µM
N#C/C(=C\Nc1ccc2c(c1)OCCO2)c1nc(-c2ccccc2)cs1	MCF10A rerep inconclusive, SW480 rereplic inconclusive
CCN=c1sc2ccccc2n1CC(O)COc1ccccc1 (centres undefined)	MCF10A rerep inconclusive, KB-V1 cytotox inconclusive
COc1ccc(C(C(=O)NC2CCCCC2)N(C(=O)CCl)c2ccc(Cl)cc2)cc1 (centres undefined)	MCF10A rerep inconclusive, SW480 rereplic inconclusive, KB-V1 cytotox inconclusive, KB-3-1 cytotox 5.8µM
Cc1ccc([N+](=O)[O-])cc1NC(=O)Nc1cccc(F)c1	MCF10A rerep inconclusive, SW480 rereplic inconclusive, KB-V1 cytotox inconclusive
O=C(NCCc1ccccc1)c1ccc2c(c1)OCCCO2	Giardia killer -89
CCCn1c(SCc2nc(N)nc(N3CCCCC3)n2)nc2c1c(=O)n(C)c(=O)n2C	none
O=C(NC(Cc1ccccc1)C(=O)O)c1ccco1 (centres undefined)	SW480 rereplic inconclusive
O=C(c1ccc(Cl)cc1)C(CN1CCCC1)c1ccccc1 (centres undefined)	MCF10A rerep 4.1µM, SW480 rereplic inconclusive, KB-3-1 cytotox inconclusive
CCCCNc1cc(C)nc(NCc2ccccc2)n1	KB-V1 cytotox 5.8µM, KB-3-1 cytotox 6.51µM
COc1ccc(/C=C/c2nnc(NC(=O)COc3ccc(Cl)cc3)s2)cc1	none (no result: MCF10A rerep, SW480 rereplic, ASM inhibitor)
CN(C)CCNC(=O)c1cccc2ccc(-c3ccc(-c4ccccc4)cc3)nc12	MCF10A rerep inconclusive, SW480 rereplic inconclusive, KB-V1 cytotox 12µM, KB-3-1 cytotox inconclusive
CCC1CCc2nc3sc(C(=O)Nc4ccc(F)cc4F)c(N)c3cc2C1 (centres undefined)	KB-V1 cytotox inconclusive (no result: MCF10A rerep, Giardia killer, SW480 rereplic, ASM inhibitor)
O=C(Nc1ccc2oc(Cc3ccc(Cl)cc3)nc2c1)c1cccnc1	MCF10A rerep inconclusive, SW480 rereplic 16µM, KB-V1 cytotox inconclusive
CC(Nc1nc(-c2ccc(F)cc2)cs1)c1nc2cc(Cl)c(N3CCCCC3)cc2n1CCCO (centres undefined)	MCF10A rerep 21µM, SW480 rereplic inconclusive, KB-V1 cytotox inconclusive, KB-3-1 cytotox inconclusive
COc1ccc(NS(=O)(=O)c2cc([N+](=O)[O-])ccc2NN=Cc2ccccc2OCC(=O)O)cc1	MCF10A rerep 21µM, SW480 rereplic inconclusive
CCc1ccc(NC(=S)NCc2cccnc2)cc1	none
